Compounds without any hit were thinned out: in the full panel of roughly 83,000, 20% have a hit.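 Assay: single dose, 48 h. Readout: percent growth (0 = no net growth; negative = cell death). Active: <10.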 Active and inactive are the calls of the source.
Key:
Test in all cases: NCI-60 one-dose screen, 48 h (100 = growth as untreated, 0 = no growth, -100 = all killed)
Conditions in all cases: 10 µM unless noted
[1] = test system: DU-145 prostate
[2] = test system: K-562 leukemia
[3] = test system: MALME-3M melanoma
[4] = test system: MDA-MB-231 breast
[5] = test system: RXF 393 renal
[6] = test system: SF-268 CNS
[7] = test system: SF-295 CNS
[8] = test system: SF-539 CNS
[9] = test system: UACC-257 melanoma
[10] = test system: M14 melanoma
[11] = test system: HCT-15 colon
[12] = test system: HT29 colon
[13] = test system: SNB-75 CNS
[14] = test system: SNB-19 CNS
[15] = test system: U251 CNS
[16] = test system: PC-3 prostate
[17] = test system: SK-MEL-5 melanoma
[18] = test system: UACC-62 melanoma
[19] = test system: LOX IMVI melanoma
[20] = test system: SK-MEL-28 melanoma

Measured: growth

Fc1ccc(NC(=S)c2ccccc2)cc1
inactive: [1] 106% | [2] 105% | [3] 96.2% | [4] 102% | [5] 109% | [6] 99% | [7] 95.8% | [8] 97.6% | [9] 98.9% | [10] 100% | [11] 102% | [12] 109% | [13] 99.7% | [14] 100% | [15] 98.5% | [16] 100% | [17] 101% | [18] 88.9% | [19] 112% | [20] 102%

COc1cc(OC)cc(C(=O)Nc2cc(-c3cccnc3)nc(NCCCN3CCOCC3)n2)c1
inactive: [1] 104% | [2] 74.1% | [3] 110% | [4] 79.6% | [5] 93.9% | [6] 94.1% | [7] 101% | [8] 91.1% | [9] 88.6% | [10] 104% | [11] 90.6% | [12] 85.2% | [13] 109% | [14] 98.7% | [15] 90.6% | [16] 85.4% | [17] 68.3% | [18] 97.6% | [19] 88.1% | [20] 101%

O=c1cc(-c2ccccc2)oc2cc(OCc3cn(Cc4ccc(F)cc4)nn3)cc(O)c12
inactive: [1] 65.8% [100 µM] | [2] 109% [100 µM] | [4] 12% [100 µM] | [6] 14.4% [100 µM] | [7] 10.4% [100 µM] | [9] 86.3% [100 µM] | [10] 65.9% [100 µM] | [11] 94.4% [100 µM] | [12] 100% [100 µM] | [16] 76% [100 µM] | [17] 84.5% [100 µM] | [18] 53.2% [100 µM] | [19] 78.5% [100 µM] | [20] 93.6% [100 µM]
active: [3] 6.44% [100 µM] | [5] 9.11% [100 µM] | [8] 1.1% [100 µM] | [13] -65.9% [100 µM] | [14] -32.7% [100 µM] | [15] -16.9% [100 µM]

CN(C)c1cc(NN=C(c2ccc(O)cc2)c2ccc(O)cc2)c([N+](=O)[O-])cc1[N+](=O)[O-]
inactive: [1] 96.8% | [2] 118% | [3] 153% | [4] 81.8% | [6] 81.5% | [7] 79.3% | [8] 74.9% | [9] 25.1% | [10] 48.2% | [11] 46.4% | [12] 114% | [13] 98% | [14] 67.7% | [15] 70.8% | [16] 87.8% | [17] 26% | [18] 71.7% | [19] 43.7% | [20] 81.5%
active: [5] 0.652%

COc1ccc(/C=C(/C2=NCCN2)n2ccc3ccccc32)cc1
inactive: [1] 96.2% | [2] 84.3% | [3] 87% | [4] 89.5% | [5] 77.9% | [6] 79.3% | [7] 85.8% | [8] 92.7% | [9] 94.3% | [10] 86.2% | [11] 95.7% | [12] 89% | [13] 65% | [14] 91.6% | [15] 89% | [16] 73.4% | [17] 94.7% | [18] 86.8% | [19] 84.7% | [20] 104%

COc1ccc2[nH]c(C(=O)N3CCN(C(=O)OCc4ccc5c(Br)cc(Br)c(O)c5n4)CC3)cc2c1
active: [1] -97.8% | [2] 2.19% | [3] -95.3% | [4] -84.6% | [5] -87.9% | [6] -80.2% | [7] -87.8% | [8] -99.8% | [9] -59.1% | [10] -77.9% | [11] -72.2% | [12] -68.5% | [13] -98.5% | [14] -93.1% | [15] -95.7% | [16] -87.9% | [17] -99% | [18] -95.5% | [19] -91.2% | [20] -98.1%

CCN(CC)c1ccc2cc(NC(=O)OCCNC(=O)CCNC(=O)[C@H](CC(C)C)NC(=O)C(C)(C)NC(=O)C(C)(C)NC(=O)[C@H](CC(C)C)NC(=O)CCNC(=O)C(C)(C)NC(=O)[C@H](CC(C)C)NC(=O)CCNC(=O)[C@@](C)(CC)NC(=O)[C@H](C)NC(=O)CCNC(=O)C(C)(C)NC(=O)[C@H](C)NC(=O)[C@@H]3CCCN3C(=O)[C@@](C)(CC)NC(=O)[C@H](Cc3ccccc3)NC(=O)C3CCCN3C(=O)C(C)(C)NC(=O)C3CCCN3C(=O)C(C)(C)NC(C)=O)c(=O)oc2c1 (stereo not given in full)
active: [1] -100% | [2] -59.5% | [3] -80.4% | [4] -83.2% | [5] -82% | [6] -94.6% | [7] -84.7% | [8] -84.7% | [9] -89.4% | [10] -79.4% | [11] -93.3% | [12] -81.4% | [13] -91.6% | [14] -76.5% | [15] -85.6% | [16] -91.2% | [17] -100% | [18] -76.2% | [19] -85% | [20] -84.1%

Cn1cc(-c2noc(C(=O)c3cn(C)c4ncccc34)n2)c2ccccc21
inactive: [1] 87.4% | [2] 76.1% | [3] 72.5% | [4] 70.3% | [5] 88.5% | [6] 99.3% | [7] 101% | [8] 90.2% | [9] 103% | [10] 98.7% | [11] 65.2% | [12] 102% | [13] 60.4% | [14] 93.1% | [15] 89.2% | [16] 87% | [17] 87.9% | [18] 91.8% | [19] 94.8% | [20] 100%

CCc1ccc(NC(=O)N[C@@H](Cc2cc(F)cc(F)c2)C(=O)N[C@@H]2C(=O)N3C[C@H](O)C[C@H]3C(=O)N3CCOC[C@H]3C(=O)N[C@@H](C)C(=O)N3C[C@H](C)C[C@H]3C(=O)O[C@H]2C)cc1
active: [13] 8.76%
inactive: [1] 42.6% | [2] 24.7% | [3] 39.4% | [4] 16.1% | [5] 88.1% | [6] 29.1% | [7] 81.9% | [8] 55.8% | [9] 21.5% | [10] 84.8% | [11] 108% | [12] 31.2% | [14] 20.2% | [15] 24.8% | [16] 14.4% | [17] 85% | [18] 29.7% | [19] 41.6% | [20] 39.7%

c1ccc(-c2n[nH]c(-c3ccccn3)n2)nc1
inactive: [1] 133% | [2] 104% | [3] 107% | [4] 116% | [5] 95.7% | [6] 140% | [7] 98.1% | [8] 106% | [9] 106% | [10] 111% | [11] 96.4% | [12] 108% | [13] 101% | [14] 99.5% | [15] 110% | [16] 94.4% | [17] 102% | [18] 104% | [19] 115% | [20] 149%

COC(=O)[C@]1(C)CC[C@]2(C)CC[C@]3(C)C(=CC(=O)[C@@H]4[C@@]5(C)CCC(=O)NC(C)(C)[C@@H]5CC[C@]43C)[C@@H]2C1
active: [1] -24.1% [100 µM] | [2] 4.37% [100 µM] | [3] -76.4% [100 µM] | [4] -80.2% [100 µM] | [5] -85.5% [100 µM] | [6] -55.3% [100 µM] | [7] -70.6% [100 µM] | [8] -85% [100 µM] | [9] -30.3% [100 µM] | [10] -39.1% [100 µM] | [11] -19.6% [100 µM] | [12] -55% [100 µM] | [13] -83.3% [100 µM] | [14] -89.8% [100 µM] | [15] -89.2% [100 µM] | [16] -65.8% [100 µM] | [17] -94% [100 µM] | [18] -88.9% [100 µM] | [19] -97.7% [100 µM] | [20] -67.3% [100 µM]

CCN(CC)c1ccc(/C=C/C=C2\NC(=O)NC2=O)cc1
inactive: [1] 40.8% | [2] 13.9% | [3] 51.8% | [4] 64.1% | [6] 54.8% | [7] 24.1% | [8] 10.4% | [9] 43% | [10] 17.7% | [11] 29.5% | [13] 33.8% | [14] 34.6% | [15] 29.1% | [16] 18.9% | [18] 33% | [19] 33.2% | [20] 57.5%
active: [5] 2.31% | [12] -30.1% | [17] 8.64%

Cc1ccc(-n2nc3n(/c2=N\C(=O)NS(=O)(=O)c2ccc(C)cc2)CCN3C2=NCCN2)cc1
inactive: [1] 108% | [2] 109% | [3] 106% | [4] 99.7% | [5] 123% | [6] 103% | [7] 102% | [8] 95.1% | [9] 98.1% | [10] 101% | [11] 105% | [12] 107% | [13] 85.6% | [14] 99.2% | [15] 105% | [16] 96.4% | [17] 105% | [18] 95.9% | [19] 113% | [20] 101%

CN(C)Cc1ccc[nH]1
inactive: [1] 115% | [2] 113% | [3] 126% | [4] 77.6% | [5] 95.3% | [6] 103% | [7] 90.1% | [8] 92.3% | [10] 93.2% | [11] 102% | [12] 114% | [13] 92.5% | [14] 97.7% | [15] 108% | [16] 99.2% | [17] 102% | [18] 91.6% | [19] 81.3% | [20] 107%
active: [9] 0.0923%

COCCCNc1nc(NC(=O)c2cc(OC)cc(OC)c2)cc(-c2cccnc2)n1
inactive: [1] 101% | [2] 86.1% | [3] 112% | [4] 69.1% | [5] 97.7% | [6] 100% | [7] 100% | [8] 88.9% | [9] 106% | [10] 107% | [11] 90.3% | [12] 95.5% | [13] 73.1% | [14] 98.3% | [15] 96.8% | [16] 87.3% | [17] 72.4% | [18] 111% | [19] 94.5% | [20] 105%

Source: PubChem BioAssay (NCI)
